Compound activity as filed in PubChem BioAssay.
A selection: hits, their analogues and other compounds. The true share with any hit is near 3.9%.
PLK1 PBD inh: qHTS for Inhibitors of PLK1-PDB (polo-like kinase 1 - polo-box domain): Primary Screen; Plk1 PBD binding of FITC phosphopeptide, fluorescence polarization; Serine/threonine-protein kinase PLK1 (Homo sapiens), P53350; actives 2.8% (n = 360,000); Potency, µM, hits mostly inhibitors; note: series mostly up to about 57 µM; nearly all actives have a fitted effect of over 65% in size
VDR inhibitor: Inhibitors of the vitamin D receptor (VDR): qHTS | VDR-SRC2-3 peptide fluorescence polarization, 2 h | Potency, µM, most hits filed as inhibitors | actives 0.93% (n = 400,000) | AID 504847, 2011
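Fluorescence polarization assay of small-molecule disruption of VDR binding to coregulator peptide SRC2-3. Compounds and controls pin-transferred, then read after 2 h incubation at ambient room temperature.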
Tb PFK block: qHTS Assay to Find Inhibitors of T. brucei phosphofructokinase | Potency, µM (doses to about 57.5 µM), most hits filed as inhibitors | actives 0.17% (n = 330,000) | T. brucei PFK, ADP-Glo luminescence; note: nearly all actives have a fitted effect of over 60% in size
Target sequence (O15648 whole entry, looked up): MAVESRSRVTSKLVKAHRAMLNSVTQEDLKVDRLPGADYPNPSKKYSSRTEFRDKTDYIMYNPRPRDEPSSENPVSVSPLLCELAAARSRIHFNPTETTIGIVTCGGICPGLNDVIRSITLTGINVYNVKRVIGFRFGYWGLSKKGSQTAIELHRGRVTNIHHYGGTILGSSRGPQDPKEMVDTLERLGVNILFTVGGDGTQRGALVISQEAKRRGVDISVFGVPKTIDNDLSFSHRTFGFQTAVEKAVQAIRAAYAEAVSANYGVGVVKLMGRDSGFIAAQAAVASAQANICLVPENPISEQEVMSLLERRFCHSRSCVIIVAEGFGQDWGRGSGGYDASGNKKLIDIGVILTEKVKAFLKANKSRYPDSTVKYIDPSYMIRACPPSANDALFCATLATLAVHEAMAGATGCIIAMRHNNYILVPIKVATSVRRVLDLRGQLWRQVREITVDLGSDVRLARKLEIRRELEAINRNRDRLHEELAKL
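1.25 nM PFK with 0.5 mM F6P and 0.1 mM ATP in 0.1 M TEA pH 8.0, 5 mM MgCl2, incubated 45 min at room temperature; ADP measured by ADP-Glo luminescence; compounds titrated up to 57 uM.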
BRCA1 expr up: qHTS Assay to Identify Small Molecule Activators of BRCA1 Expression; MCF7-BRCA1-FFLuc reporter, luminescence, 48 h; response scale: scaled: vehicle 0%, 10 µM genistein 100%; Potency, µM (top dose mostly 46.1 µM), usual class: activators; actives 1.1% (n = 380,000); AID 624202, 2012; note: nearly all actives have a fitted effect of over 80% in size
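MCF7 cells carrying a BRCA1-firefly luciferase reporter (2000 cells/well, phenol-red free MEM) were attached for 2 h at 37 °C, then given compounds for 48 h. Luminescence was read 15 min after luciferase reagent; activity normalized to genistein (10 microM) and DMSO.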
USP1 UbRho: Inhibitors of USP1/UAF1: Hit Validation in Primary Assay; AID 540327, 2011; Ub-Rhodamine cleavage, fluorescence kinetic read; Potency, µM (series often up to 56.8 µM), most hits filed as inhibitors; shares compounds with VDR inhibitor; actives 50% (n = 50)
VDR confirm: qHTS for Inhibitors of the vitamin D receptor (VDR): Hit Validation in Primary Screen; VDR-coactivator inhibition assay, qHTS confirmation; Potency, µM, usual class: inhibitors; AID 602199, 2012; actives 89% (n = 840); shares compounds with VDR inhibitor
VDR FP: qHTS for Inhibitors of the vitamin D receptor (VDR): Hit Validation using a Fluorescein Assay; actives 48% (n = 840); VDR-coactivator binding, fluorescein fluorescence polarization; Potency, µM (top dose mostly 57.1 µM), most hits filed as inhibitors; shares compounds with VDR inhibitor
VDR bla reporter: qHTS for Inhibitors of the vitamin D receptor (VDR): Hit Validation using a Beta-Lactamase Assay. Potency, µM (doses to about 46.1 µM), usual class: inhibitors. AID 602202, 2012. actives 23% (n = 840). shares compounds with VDR inhibitor. VDR beta-lactamase reporter cells, FRET ratio; cells co-treated with VDR agonist LG190178
VDR viability: qHTS for Inhibitors of the vitamin D receptor (VDR): Hit Validation using a Cytotoxicity Assay. AID 602204, 2012. shares compounds with VDR inhibitor. Potency, µM (titrated, usually from 48.3 µM), usual class: cytotoxic. actives 18% (n = 840). cytotoxicity counter-screen, cell viability, qHTS; note: nearly all actives have a fitted effect of over 75% in size
Hits are given with their value. Calls come from the whole dose curve; as a rule, active = well fitted curve in the direction sought with a large enough effect; inconclusive = small, poorly fitted or top-dose-only effect, or another doubt; inactive = no such curve, though single readings can be large; an effect the other way counts as inactive or inconclusive.

Screening Cc1cc(C)cc(N2C(=O)CSC23C(=O)N(CC(=O)Nc2ccc(F)cc2F)c2ccccc23)c1 (centres undefined) returned VDR inhibitor inactive and BRCA1 expr up inactive.
OCc1cn(-c2ccccc2)nn1 was read as PLK1 PBD inh inactive, VDR inhibitor inactive, Tb PFK block inactive and BRCA1 expr up inactive.
`O=S(=O)(/N=C(/Sc1ccc(Cl)cc1)c1ccccc1)c1ccccc1` gave VDR inhibitor 35µM, BRCA1 expr up inactive, VDR confirm 3.5, VDR FP 11µM, VDR bla reporter inactive and VDR viability inactive.
Screening O=C1OC(NC(=O)c2ccccc2)C(n2cc(CO)nn2)=C1Cl (centres undefined) returned PLK1 PBD inh 9.5µM, VDR inhibitor 40µM, Tb PFK block inactive, BRCA1 expr up inactive, VDR confirm inconclusive, VDR FP inconclusive, VDR bla reporter inactive and VDR viability inactive.
COc1ccc(C)cc1N1C(=N)/C(=C2/Nc3ccccc3S2)C(c2ccccc2)C1=O (centres undefined) was read as PLK1 PBD inh inconclusive, VDR inhibitor inconclusive, Tb PFK block inactive, BRCA1 expr up inactive, VDR confirm 10, VDR FP 8.9µM, VDR bla reporter inactive and VDR viability inactive.
Cc1cccc2c1NC(=O)/C2=C\C(=O)c1cccs1 was read as PLK1 PBD inh inactive, VDR inhibitor inconclusive, Tb PFK block inactive, BRCA1 expr up inactive, VDR confirm 6.3, VDR FP 8.9µM, VDR bla reporter 23µM and VDR viability 30µM.
CCOc1cccc(CC(=O)Nc2ccc3nc(N4CCCCC4)cc(C)c3c2)c1OCC was read as VDR inhibitor inactive.
Screening O=[N+]([O-])c1c(Nc2ccccc2O)cc(Cl)c2nonc12 returned PLK1 PBD inh 2.99µM, VDR inhibitor 44.7µM, Tb PFK block inconclusive, BRCA1 expr up inactive, VDR confirm 4.23, VDR FP inconclusive, VDR bla reporter 4.61µM and VDR viability 13µM.
O=C(CSC1=NS(=O)(=O)c2ccccc21)Nc1ccccc1 was read as PLK1 PBD inh 11µM, VDR inhibitor 16µM, Tb PFK block inactive, BRCA1 expr up inactive, VDR confirm 11, VDR FP inactive, VDR bla reporter inactive and VDR viability inactive.
COc1ccc(-c2cc(C(F)(F)F)nc(SCCC(=O)Nc3cccc(O)c3)n2)cc1 was read as VDR inhibitor inactive and BRCA1 expr up inactive.
Cc1ccccc1C(=O)Nc1sc2c(c1C(=O)NCc1ccco1)CCC(C(C)(C)C)C2 (centres undefined) was read as VDR inhibitor inactive.
Screening COc1ccc(C(Nc2cc(C)ccn2)c2ccc3ccc(C)nc3c2O)cc1 (centres undefined) returned PLK1 PBD inh 15µM, VDR inhibitor inconclusive, Tb PFK block inactive, BRCA1 expr up inactive, VDR confirm 6.31, VDR FP 3.55µM, VDR bla reporter inactive and VDR viability inactive.
Screening N#C/C(=C\c1ccc(-c2cc(Cl)ccc2Cl)o1)C(=O)Nc1cccc2ncccc12 returned VDR inhibitor inconclusive and USP1 UbRho inconclusive.
`CS(=O)(=O)c1ccc(S(=O)CC(=O)OCc2ccccc2)c([N+](=O)[O-])c1` (centres undefined) gave PLK1 PBD inh 2.38µM, VDR inhibitor 17.8µM, Tb PFK block inactive, BRCA1 expr up inactive, VDR confirm 9.47, VDR FP 12.6µM, VDR bla reporter inconclusive and VDR viability 20.6µM.
Screening CCOc1ccc(NC(=O)CC2SC(=O)N(c3ccccc3)C2=O)cc1 (centres undefined) returned PLK1 PBD inh 9.47µM, VDR inhibitor 28.2µM, Tb PFK block inconclusive, BRCA1 expr up inactive, VDR confirm inconclusive, VDR FP inconclusive, VDR bla reporter inactive and VDR viability inactive.
COc1ccc(CCNC(=O)c2c(C)oc3ncn(CC(C)C)c(=O)c23)cc1OC was read as VDR inhibitor inactive and BRCA1 expr up inactive.
`COc1ccc(NC(=O)c2cc(-c3sc(NC(=O)c4ccccc4)nc3C)n(CCO)n2)cc1` gave PLK1 PBD inh inactive.
`O=C(NC(=S)Nc1ccc2ncccc2c1)c1ccccc1` gave PLK1 PBD inh inactive, VDR inhibitor inactive, Tb PFK block inactive and BRCA1 expr up inconclusive.
Screening CCOC(=O)c1ccc(NC(=O)c2nc(S(=O)(=O)Cc3ccccc3)ncc2Cl)cc1 returned PLK1 PBD inh 11.9µM, VDR inhibitor 31.6µM, Tb PFK block inactive, BRCA1 expr up inactive, VDR confirm 13.4, VDR FP inconclusive, VDR bla reporter 14.6µM and VDR viability 13µM.
COc1cc(C(Nc2ccccn2)c2ccc3ccc(C)nc3c2O)cc(OC)c1O (centres undefined) was read as PLK1 PBD inh 2.38µM, VDR inhibitor 17.8µM, Tb PFK block inconclusive, BRCA1 expr up inactive, VDR confirm 7.52, VDR FP 5.01µM, VDR bla reporter inconclusive and VDR viability inconclusive.
O=C(NCc1cccnc1)/C(=C\c1ccc(-c2cccc(Cl)c2)o1)S(=O)(=O)c1ccccc1 was read as PLK1 PBD inh inactive, VDR inhibitor 44.7µM, Tb PFK block inactive, BRCA1 expr up inactive, VDR confirm 23.8, VDR FP inconclusive, VDR bla reporter 6.51µM and VDR viability 18.4µM.
`CCCc1c(OCCCOc2ccc(OCC(=O)O)cc2)ccc(C(C)=O)c1O` gave PLK1 PBD inh inconclusive, VDR inhibitor 50µM, Tb PFK block inactive, BRCA1 expr up inactive and USP1 UbRho inconclusive.
`Cc1cccc(C(=O)Nc2cccc(C(=O)OCc3cc(=O)n4ccsc4n3)c2)c1` gave VDR inhibitor inactive.
